# The panel holds about 83,000 compounds, 20% with a hit somewhere; the sample as a whole holds those more often.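 Each cell line was grown in a 96-well plate and treated with one concentration of compound for 48 hours. Values below 10 were considered active.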 Activity calls are given as the source filed them.
# Test system: IGROV1 ovarian
# Test: NCI-60 one-dose screen, 48 h (100 = growth as untreated, 0 = no growth, -100 = all killed)
# Details: 10 µM
row,SMILES,growth
1,CCN(CC)c1ccc(/C=C2\SC(=O)C(Nc3nnc(-c4cccnc4SCc4ccccc4)o3)C2=O)cc1 (stereo not given),56.5% (inactive)
2,O=C(N/N=C/c1ccc([N+](=O)[O-])cc1)c1ccccc1Nc1cccc(C(F)(F)F)c1,67.3% (inactive)
3,CC(=O)[C@H]1CC[C@]2(C)[C@@H]1CC[C@@H]1[C@@]3(C)CC(CCC#N)(CCC#N)C(=O)C(C)(C)[C@@H]3CC[C@]12C,98.4% (inactive)
4,Cc1cc(CSc2ccccc2C(=O)N2CC=C(c3ccccc3)CC2)on1,92.2% (inactive)
5,N#Cc1ccc(C(=O)CSc2nccc(Nc3ccc(C(=O)O)cc3)n2)cc1,102% (inactive)
6,COc1ccc2nc3cc(Cl)ccc3c(Nc3cc(CN4CCCC4)c(O)c(CN4CCCC4)c3)c2n1,27.6% (inactive)
7,O=C(N/N=C/c1ccc(Cl)cc1)c1ccc(Cc2n[nH]c(=O)c3cccnc23)cc1,102% (inactive)
8,O=S(=O)(Oc1ccc(-c2ccc3sccc3c2)cc1)c1ccc(F)cc1,104% (inactive)
9,CNC(=O)c1c(I)c(NC(C)=O)c(I)c(C(=O)O)c1I,115% (inactive)
10,C/C(=N\O)c1ccc(NC(=O)CSc2nnc(-c3ccccc3)n2-c2ccccc2)cc1,76.7% (inactive)
11,COc1ccc(/C=C2/SC(=S)NC2=O)c(OC)c1OC,105% (inactive)
12,C[C@]12CC[C@@H]3c4ccc(O)cc4CC[C@H]3[C@@H]1CC[C@@H]2NS(=O)(=O)c1ccc(C(F)(F)F)cc1,30.5% (inactive)
13,NS(=O)(=O)c1ccc(Br)cc1,100% (inactive)
14,CNS(=O)(=O)Oc1ccc(-c2ccc3occc3c2)cc1,99.8% (inactive)
15,COc1cc(-c2nn(-c3cccc(NC(=O)CCN4CCN(c5ccccc5)CC4)c3)cc2-c2ccncc2)ccc1Cl,32.7% (inactive)
16,CCN(CC)CC(=O)N(CC)c1ccc(C)c(Cl)c1,101% (inactive)
17,Cc1cccc(N=Cc2ccccc2O)c1C,115% (inactive)
18,CCCCC1(O)CCCCC1,114% (inactive)
19,COc1ccc(/C=C2\CCCC3=C2N=C2SC(C)=CN2C3c2ccc(OC)cc2)cc1 (stereo not given),111% (inactive)
20,c1ccc(CSc2ncccc2-c2nnc(SCCN3CCOCC3)o2)cc1,98.3% (inactive)
21,C/C=C/C1=CN2C(=O)c3cc(OC4OC(C)C(NC)C(C)(O)C4O)c(C)c(O)c3N=C[C@@H]2C1 (stereo not given in full),-22.7% (active)
22,C[C@]12CC[C@@H]3c4ccc(OS(=O)(=O)O)cc4CC[C@H]3[C@@H]1CC[C@@H]2NS(=O)(=O)c1ccc(-c2ccccc2)cc1,70.4% (inactive)
23,COc1ccc(/C(C#N)=C/c2ccccc2OC)cc1,31.9% (inactive)
24,COc1ccc(Cc2cnc(N)nc2N)cc1OC,112% (inactive)
25,Cc1cc(CC(C)CC(C)(C)C)n(O)c(=O)c1 (stereo not given) (tested in a mixture with another compound),9.36% (active)

# Test system: OVCAR-3 ovarian
# Test: as above
# Details: 10 µM
row,SMILES,growth
1,O=C(O)c1ccc(-n2cc(CNc3ccc(Cl)cc3)c(-c3ccccc3)n2)cc1,98.6% (inactive)
2,Cc1ccc(C(=O)C2C(=O)C3CCC2C3)cc1 (stereo not given),107% (inactive)
3,COc1cc2c(Nc3ccc(S(N)(=O)=O)cc3)ncnc2c(OC)c1OC,90.4% (inactive)
4,CN1CCN(CC(=O)Nc2cccc(-n3cc(-c4ccncc4)c(-c4ccc(Cl)c(O)c4)n3)c2)CC1,12.8% (inactive)
5,O=[N+]([O-])c1cccc(/C=N/NC(=S)NC23CC4CC(CC(C4)C2)C3)c1,85.9% (inactive)
6,CN1CCN(c2cc3c(cc2F)c(=O)c(C(=O)O)cn3-c2ccc(F)cc2)CC1,102% (inactive)
7,O=C(CN1CCN(C(=O)c2ccccc2)CC1)Nc1ccccc1SCc1ccccc1,91.5% (inactive)
8,Clc1ccc2c(c1)C(N1CCNCC1)=Nc1ccccc1O2,46.6% (inactive)
9,CCOC(=O)c1cc(C(=O)c2cc(OC)c(OC)c(OC)c2)n2ncc3ccccc3c12,47% (inactive)
10,CC(=O)C1CCC2C3CC=C4CC(SC(=N)N)CCC4(C)C3CCC12C (stereo not given),63.1% (inactive)
11,COc1cc2c(Nc3ccc(-c4ccc(N)cc4)cc3)ncnc2c(OC)c1OC,41.4% (inactive)
12,C#C[C@]1(O)CCC2C3CCc4cc(OC5CCCC5)ccc4C3CC[C@@]21C (stereo not given in full),96.4% (inactive)
13,Cc1cc(SC#N)cc(C(C)(C)C)c1O,95% (inactive)
14,Cc1cc(CCNC=O)c(C)c2c1sc1ccccc12,111% (inactive)
15,CO[C@H]1CC(O[C@@H]2/C(C)=C/C[C@@H]3C[C@@H](C[C@]4(C=C[C@H](C)[C@@H](C5CCCCC5)O4)O3)OC(=O)[C@@H]3C=C(C)[C@@H](O)[C@H]4OC/C(=C\C=C\[C@@H]2C)[C@]43O)O[C@@H](C)C1O[C@H]1C[C@H](OC)[C@@H](O)[C@H](C)O1 (stereo not given in full),-96.9% (active)
16,CCN(CC)c1ccc(/C=C2\SC(=O)C(Nc3nnc(-c4cccnc4SCc4ccccc4)o3)C2=O)cc1 (stereo not given),-13.5% (active)
17,O=C(N/N=C/c1ccc([N+](=O)[O-])cc1)c1ccccc1Nc1cccc(C(F)(F)F)c1,103% (inactive)
18,CC(=O)[C@H]1CC[C@]2(C)[C@@H]1CC[C@@H]1[C@@]3(C)CC(CCC#N)(CCC#N)C(=O)C(C)(C)[C@@H]3CC[C@]12C,107% (inactive)
19,Cc1cc(CSc2ccccc2C(=O)N2CC=C(c3ccccc3)CC2)on1,107% (inactive)
20,N#Cc1ccc(C(=O)CSc2nccc(Nc3ccc(C(=O)O)cc3)n2)cc1,110% (inactive)

row,SMILES,growth
1,COc1ccc2nc3cc(Cl)ccc3c(Nc3cc(CN4CCCC4)c(O)c(CN4CCCC4)c3)c2n1,23.9% (inactive)
2,O=C(N/N=C/c1ccc(Cl)cc1)c1ccc(Cc2n[nH]c(=O)c3cccnc23)cc1,106% (inactive)
3,O=S(=O)(Oc1ccc(-c2ccc3sccc3c2)cc1)c1ccc(F)cc1,110% (inactive)
4,CNC(=O)c1c(I)c(NC(C)=O)c(I)c(C(=O)O)c1I,111% (inactive)
5,C/C(=N\O)c1ccc(NC(=O)CSc2nnc(-c3ccccc3)n2-c2ccccc2)cc1,81.4% (inactive)
6,COc1ccc(/C=C2/SC(=S)NC2=O)c(OC)c1OC,89.6% (inactive)
7,C[C@]12CC[C@@H]3c4ccc(O)cc4CC[C@H]3[C@@H]1CC[C@@H]2NS(=O)(=O)c1ccc(C(F)(F)F)cc1,35.4% (inactive)
8,NS(=O)(=O)c1ccc(Br)cc1,114% (inactive)
9,CNS(=O)(=O)Oc1ccc(-c2ccc3occc3c2)cc1,107% (inactive)
10,COc1cc(-c2nn(-c3cccc(NC(=O)CCN4CCN(c5ccccc5)CC4)c3)cc2-c2ccncc2)ccc1Cl,16.2% (inactive)
11,CCN(CC)CC(=O)N(CC)c1ccc(C)c(Cl)c1,102% (inactive)
12,Cc1cccc(N=Cc2ccccc2O)c1C,113% (inactive)
13,CCCCC1(O)CCCCC1,106% (inactive)
14,COc1ccc(/C=C2\CCCC3=C2N=C2SC(C)=CN2C3c2ccc(OC)cc2)cc1 (stereo not given),102% (inactive)
15,c1ccc(CSc2ncccc2-c2nnc(SCCN3CCOCC3)o2)cc1,120% (inactive)
16,C/C=C/C1=CN2C(=O)c3cc(OC4OC(C)C(NC)C(C)(O)C4O)c(C)c(O)c3N=C[C@@H]2C1 (stereo not given in full),-4.33% (active)
17,C[C@]12CC[C@@H]3c4ccc(OS(=O)(=O)O)cc4CC[C@H]3[C@@H]1CC[C@@H]2NS(=O)(=O)c1ccc(-c2ccccc2)cc1,52.6% (inactive)
18,COc1ccc(/C(C#N)=C/c2ccccc2OC)cc1,25.8% (inactive)
19,COc1ccc(Cc2cnc(N)nc2N)cc1OC,106% (inactive)
20,Cc1cc(CC(C)CC(C)(C)C)n(O)c(=O)c1 (stereo not given) (tested in a mixture with another compound),24.2% (inactive)
